# PubChem BioAssay
# Where “and” joins values, the source holds several entries; their conditions need not be identical. Identical values can stand only once. Some compounds were tested as several samples or in several runs, with calls that do not always agree. Calls of active or inactive are those of the source.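 How the source made its calls, unless noted: active means thallium flux through the channel raised or lowered by more than 3 SD from vehicle-only wells, actives on both sides; inactive means the rest.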
# Experiments:
# [1] = liver-stage malaria parasite growth inhibition, primary screen, cell-based, HepG2, luciferase luminescence, HepG2 viability (AID 624349; in the data active means parasite load remaining mostly below about 12%, no sharp cut-off; inactive means mostly above about 10%;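 further: 100% = mean of DMSO negative control wells on the same plate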); settings: P. berghei liver stage in HepG2, luciferase luminescence, concentration not given here; parasite load remaining: stronger effect = lower value; viability: measured here: HepG2 viability without parasites
# [2] = Cy5 fluorescence interference with SSB-bound oligo, artefact control for HCV NS3 helicase inhibitor project, biochemical, NIH Clinical Collection, E. coli SSB (AID 743268; call rule not given here)
# [3] = test system: Hepatitis C virus NS3 helicase; experiment: HCV NS3 helicase inhibitors, primary screen, biochemical, fluorescence polarization, NIH Clinical Collection (AID 743270; call rule not given here); settings: NS3 helicase binding to Cy5-dT15 DNA, stronger effect = higher value, concentration not given here
# [4] = target: Single-stranded DNA-binding protein (Escherichia coli (strain K12)) (UniProt P0AGE0); experiment: E. coli SSB displacement from DNA, counter-screen for HCV NS3 helicase inhibitor project, biochemical, fluorescence polarization, NIH Clinical Collection (AID 743271; in the data active means inhibition above about 28%); settings: stronger effect = higher value, concentration not given here
# [5] = fluorescence interference in NS3h assay format, artefact control for HCV NS3 helicase inhibitor project, biochemical, NIH Clinical Collection (AID 743272; call rule not given here;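 further: HCV NS3 helicase with a Cy5 labelled single stranded DNA probe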); settings: fluorescence interference counterscreen, stronger effect = lower value
# [6] = modulation of C. elegans fzo-1 (AID 1259413; call rule not given here;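 further: fzo-1 mutant C. elegans worms in liquid wells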); settings: C. elegans fzo-1 modulator screen, mean read-out; stronger effect = higher value
# [7] = survival rescue of mitochondrial mutant cells in low glucose, primary screen, MELAS cybrids, Rieske KO mouse fibroblasts, CellTiter-Glo (AID 1508586;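 active means mean z-score across replicates of 1.96 or higher in either the MELAS or the Rieske mutant cell line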;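 further: z relative to plate mean and SD of compound and empty wells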)
# F380Y = experiment: modulators of BK channel variants, profiling panel, selectivity assay, cell-based, U2OS BacMam, thallium flux, beta subunits (AID 1259406); settings: at 30 µM;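 further: initial slope of Thallos dye fluorescence rise after thallium is added; log ratio against the mean of 0.3% DMSO vehicle wells on the same plate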
# F380Y/beta1 = experiment: as above; settings: at 30 µM
# F380Y/beta2Delta = experiment: as above; settings: at 30 µM
# F380Y/beta4 = experiment: as above; settings: at 30 µM
# [8] = target: Calcium-activated potassium channel subunit alpha-1 (Homo sapiens) + Leucine-rich repeat-containing protein 26 (Homo sapiens) (UniProt Q12791+Q2I0M4); experiment: as above; settings: F380Y/Slo1WT/gamma1, at 30 µM
# R275C = experiment: as above; settings: at 30 µM
# R275C/beta1 = experiment: as above; settings: at 30 µM
# R275C/beta2Delta = experiment: as above; settings: at 30 µM
# R275C/beta4 = experiment: as above; settings: at 30 µM
# R275C/Slo1WT/beta2 = experiment: as above; settings: at 30 µM
# [9] = differential killing of epithelial or mesenchymal cells, primary screen, imaging, PC-3E GFP, TEM4-18 mCherry, co-culture (AID 1345086;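 active means compounds killing one labelled cell type while sparing the other, by normalised counts and ratio limits, not self-fluorescent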;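 on all read-outs here: cells exposed to compound for 72 h before imaging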;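 on red/green cell ratio (normalised): normalised mesenchymal count divided by normalised epithelial count so high means epithelial killing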); settings: imaging cell counts, at 1 µM; for red/green cell ratio (normalised): actives lie on both sides, counts scaled to control wells, 1 = unselective
# [10] = sensitizers of A549 cells to miR-34 induction, primary screen, imaging, A549 dox-inducible miR-34, nuclei and caspase counts (AID 1347080;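 active means compounds whose cell count with miR-34 switched on is under 0.7 times the count with it off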); settings: A549 miR-34 inducible, Hoechst nuclei count, 48 h
# [11] = MELAS cybrid survival, CellTiter-Glo 48 h, stronger effect = higher value
# [12] = Rieske KO mouse fibroblast survival, CellTiter-Glo 72 h
# [13] = measured here: epithelial PC-3E GFP cell survival
# [14] = measured here: mesenchymal TEM4-18 mCherry cell survival
# [15] = stronger effect = lower value, cell number ratio, induced over uninduced
# [16] = measured here: relative caspase fold change +Dox/-Dox
# [17] = measured here: total cells with miR-34 induction, stronger effect = lower value
# [18] = measured here: total cells without miR-34 induction
# Calcium-activated potassium channel subunit alpha-1 (Homo sapiens) + Leucine-rich repeat-containing protein 26 (Homo sapiens), sequence (Q2I0M4 whole entry, looked up, one chain of several): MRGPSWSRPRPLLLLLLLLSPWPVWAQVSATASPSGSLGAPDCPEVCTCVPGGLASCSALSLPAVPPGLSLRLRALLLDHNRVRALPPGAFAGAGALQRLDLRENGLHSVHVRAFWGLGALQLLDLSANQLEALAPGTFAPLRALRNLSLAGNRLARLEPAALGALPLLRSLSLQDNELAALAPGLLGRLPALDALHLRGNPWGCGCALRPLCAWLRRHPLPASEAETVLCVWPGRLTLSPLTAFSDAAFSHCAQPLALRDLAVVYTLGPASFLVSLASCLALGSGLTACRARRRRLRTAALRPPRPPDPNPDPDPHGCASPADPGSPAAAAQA
structure (smiles),measurement,setting,value
Cc1cc2c(s1)Nc1ccccc1N=C2N1CCN(C)CC1,parasite load remaining,[1],58.8% (inactive) and 82.2% (inactive) and 32.6% (inactive)
same,viability,[1],151% and 67.6% and 138%
same,fluorescence ratio,[2],1.04 (inactive)
same,inhibition,[3],-1.19% (inactive)
same,inhibition,[4],-3.18% (inactive)
same,fluorescence ratio,[5],1 (inactive)
same,mean signal,[6],245 (inactive)
same,z-score,[7]; [11],-0.362 (inactive) and 0.328 (inactive) and 0.46 (inactive)
same,z-score,[7]; [12],0.469 and -0.59 and 1.26
same,log fold change Tl+ flux,F380Y,0.136 (active)
same,log fold change Tl+ flux,F380Y/beta1,0.0857 (inactive)
same,log fold change Tl+ flux,F380Y/beta2Delta,0.0704 (inactive)
same,log fold change Tl+ flux,F380Y/beta4,0.111 (active)
same,log fold change Tl+ flux,[8],-0.004 (inactive)
same,log fold change Tl+ flux,R275C,-0.00393 (inactive)
same,log fold change Tl+ flux,R275C/beta1,0.000391 (inactive)
same,log fold change Tl+ flux,R275C/beta2Delta,-0.0244 (inactive)
same,log fold change Tl+ flux,R275C/beta4,-0.0479 (inactive)
same,log fold change Tl+ flux,R275C/Slo1WT/beta2,0.0472 (inactive)
COc1nc(C)nc(Cl)c1NC1=NCCN1,parasite load remaining,[1],85.8% (inactive) and 79.7% (inactive)
same,viability,[1],72.6% and 70.2%
same,fluorescence ratio,[2],1.09 (inactive)
same,inhibition,[3],4.36% (inactive)
same,inhibition,[4],5.29% (inactive)
same,fluorescence ratio,[5],1.07 (inactive)
same,mean signal,[6],246 (inactive)
same,z-score,[7]; [11],-0.211 (inactive) and 0.715 (inactive)
same,z-score,[7]; [12],0.176 and 0.122
same,log fold change Tl+ flux,F380Y,-0.00461 (inactive)
same,log fold change Tl+ flux,F380Y/beta1,-0.0516 (inactive)
same,log fold change Tl+ flux,F380Y/beta2Delta,-0.0248 (inactive)
same,log fold change Tl+ flux,F380Y/beta4,-0.00507 (inactive)
same,log fold change Tl+ flux,[8],-0.00669 (inactive)
same,log fold change Tl+ flux,R275C,-0.0325 (inactive)
same,log fold change Tl+ flux,R275C/beta1,-0.0423 (inactive)
same,log fold change Tl+ flux,R275C/beta2Delta,-0.005 (inactive)
same,log fold change Tl+ flux,R275C/beta4,-0.00418 (inactive)
same,log fold change Tl+ flux,R275C/Slo1WT/beta2,-0.0114 (inactive)
CCN(CC)CC#CCOC(=O)C(O)(c1ccccc1)C1CCCCC1 (configuration not stated),fluorescence ratio,[2],1.01 (inactive)
same,inhibition,[3],-5.91% (inactive)
same,inhibition,[4],1.05% (inactive)
same,fluorescence ratio,[5],0.97 (inactive)
same,mean signal,[6],265 (inactive)
same,red/green cell ratio (normalised),[9],1.02 (inactive)
same,normalised cell number,[9]; [13],1.13
same,normalised cell number,[9]; [14],1.14
same,z-score,[7]; [11],-0.351 (inactive) and 0.357 (inactive)
same,z-score,[7]; [12],0.474 and 0.0643
same,log fold change Tl+ flux,F380Y,-0.0501 (inactive)
same,log fold change Tl+ flux,F380Y/beta1,-0.0697 (inactive)
same,log fold change Tl+ flux,F380Y/beta2Delta,-0.0326 (inactive)
same,log fold change Tl+ flux,F380Y/beta4,0.0257 (inactive)
same,log fold change Tl+ flux,[8],-0.0619 (inactive)
same,log fold change Tl+ flux,R275C,-0.105 (active)
same,log fold change Tl+ flux,R275C/beta1,-0.00047 (inactive)
same,log fold change Tl+ flux,R275C/beta2Delta,-0.0198 (inactive)
same,log fold change Tl+ flux,R275C/beta4,0.205 (active)
same,log fold change Tl+ flux,R275C/Slo1WT/beta2,-0.0121 (inactive)
CN1[C@@H]2CCC[C@H]1CC(NC(=O)c1nn(C)c3ccccc13)C2 (some centres not stated),mean signal,[6],239 (inactive)
same,fold change,[10]; [15],0.964 (inactive)
same,fold change,[10]; [16],1.59
same,cell count,[10]; [17],10200
same,cell count,[10]; [18],10600
same,z-score,[7]; [11],0.342 (inactive) and -0.62 (inactive)
same,z-score,[7]; [12],0.00777 and -1.31
same,log fold change Tl+ flux,F380Y,0.0826 (inactive)
same,log fold change Tl+ flux,F380Y/beta1,0.016 (inactive)
same,log fold change Tl+ flux,F380Y/beta2Delta,0.036 (inactive)
same,log fold change Tl+ flux,F380Y/beta4,0.0312 (inactive)
same,log fold change Tl+ flux,[8],0.00528 (inactive)
same,log fold change Tl+ flux,R275C,-0.0264 (inactive)
same,log fold change Tl+ flux,R275C/beta1,0.0105 (inactive)
same,log fold change Tl+ flux,R275C/beta2Delta,0.0242 (inactive)
same,log fold change Tl+ flux,R275C/beta4,0.0148 (inactive)
same,log fold change Tl+ flux,R275C/Slo1WT/beta2,0.0272 (inactive)
Cc1c(C(=O)NN2CCCCC2)nn(-c2ccc(Cl)cc2Cl)c1-c1ccc(I)cc1,parasite load remaining,[1],23% (inactive)
same,viability,[1],70.4%
same,fluorescence ratio,[2],0.91 (inactive)
same,inhibition,[3],0.66% (inactive)
same,fluorescence ratio,[5],0.92 (inactive)
same,mean signal,[6],229 (inactive)
same,z-score,[7]; [11],-0.338 (inactive)
same,z-score,[7]; [12],-0.0666
same,log fold change Tl+ flux,F380Y,0.00861 (inactive)
same,log fold change Tl+ flux,F380Y/beta1,-0.0372 (inactive)
same,log fold change Tl+ flux,F380Y/beta2Delta,-0.0265 (inactive)
same,log fold change Tl+ flux,F380Y/beta4,-0.0348 (inactive)
same,log fold change Tl+ flux,[8],-0.0487 (inactive)
same,log fold change Tl+ flux,R275C,0.0781 (inactive)
same,log fold change Tl+ flux,R275C/beta1,0.0181 (inactive)
same,log fold change Tl+ flux,R275C/beta2Delta,-0.00675 (inactive)
same,log fold change Tl+ flux,R275C/beta4,0.0297 (inactive)
same,log fold change Tl+ flux,R275C/Slo1WT/beta2,0.0305 (inactive)
O=c1[nH]c(=O)n(C2CCCO2)cc1F (configuration not stated),parasite load remaining,[1],107% (inactive) and 21.2% (inactive)
same,viability,[1],73.5% and 76.5%
same,fluorescence ratio,[2],1.08 (inactive)
same,inhibition,[3],6.73% (inactive)
same,inhibition,[4],5.29% (inactive)
same,fluorescence ratio,[5],1.04 (inactive)
same,mean signal,[6],283 (inactive)
same,fold change,[10]; [15],0.803 (inactive) and 0.835 (inactive) and 0.463 (active)
same,fold change,[10]; [16],1.28 and 1.27 and 3.72
same,cell count,[10]; [17],7370 and 6840 and 4080
same,cell count,[10]; [18],9180 and 8190 and 8820
same,z-score,[7]; [11],-0.322 (inactive) and 0.511 (inactive) and 0.255 (inactive)
same,z-score,[7]; [12],-0.199 and -0.575 and -0.0895
same,log fold change Tl+ flux,F380Y,-0.0407 (inactive)
same,log fold change Tl+ flux,F380Y/beta1,0.033 (inactive)
same,log fold change Tl+ flux,F380Y/beta2Delta,-0.0133 (inactive)
same,log fold change Tl+ flux,F380Y/beta4,-0.0214 (inactive)
same,log fold change Tl+ flux,[8],0.0446 (inactive)
same,log fold change Tl+ flux,R275C,-0.0615 (inactive)
same,log fold change Tl+ flux,R275C/beta1,-0.0291 (inactive)
same,log fold change Tl+ flux,R275C/beta2Delta,-0.0162 (inactive)
same,log fold change Tl+ flux,R275C/beta4,-0.0234 (inactive)
same,log fold change Tl+ flux,R275C/Slo1WT/beta2,0.00334 (inactive)
CC(C)C[C@H](NC(=O)[C@@H](O)[C@H](N)Cc1ccccc1)C(=O)O,parasite load remaining,[1],23.8% (inactive)
same,viability,[1],136%
same,fluorescence ratio,[2],0.92 (inactive)
same,inhibition,[3],0.66% (inactive)
same,inhibition,[4],9.06% (inactive)
same,fluorescence ratio,[5],0.88 (inactive)
same,mean signal,[6],255 (inactive)
same,z-score,[7]; [11],-0.957 (inactive)
same,z-score,[7]; [12],0.817
same,log fold change Tl+ flux,F380Y,-0.0323 (inactive)
same,log fold change Tl+ flux,F380Y/beta1,-0.0233 (inactive)
same,log fold change Tl+ flux,F380Y/beta2Delta,0.0093 (inactive)
same,log fold change Tl+ flux,F380Y/beta4,-0.0304 (inactive)
same,log fold change Tl+ flux,[8],-0.0684 (inactive)
same,log fold change Tl+ flux,R275C,-0.0391 (inactive)
same,log fold change Tl+ flux,R275C/beta1,0.000543 (inactive)
same,log fold change Tl+ flux,R275C/beta2Delta,-0.0202 (inactive)
same,log fold change Tl+ flux,R275C/beta4,0.00103 (inactive)
same,log fold change Tl+ flux,R275C/Slo1WT/beta2,-0.0673 (inactive)
COc1c(N2C[C@@H]3CCCN[C@@H]3C2)c(F)cc2c(=O)c(C(=O)O)cn(C3CC3)c12,parasite load remaining,[1],52.8% (inactive)
same,viability,[1],70.8%
same,mean signal,[6],299 (inactive)
same,red/green cell ratio (normalised),[9],1.11 (inactive)
same,normalised cell number,[9]; [13],0.89
same,normalised cell number,[9]; [14],0.99
same,fold change,[10]; [15],0.953 (inactive)
same,fold change,[10]; [16],0.781
same,cell count,[10]; [17],7060
same,cell count,[10]; [18],7410
same,z-score,[7]; [11],-0.444 (inactive) and -0.324 (inactive)
same,z-score,[7]; [12],0.523 and -0.694
same,log fold change Tl+ flux,F380Y,0.00312 (inactive)
same,log fold change Tl+ flux,F380Y/beta1,-0.0479 (inactive)
same,log fold change Tl+ flux,F380Y/beta2Delta,0.0707 (inactive)
same,log fold change Tl+ flux,F380Y/beta4,0.0364 (inactive)
same,log fold change Tl+ flux,[8],0.0216 (inactive)
same,log fold change Tl+ flux,R275C,-0.02 (inactive)
same,log fold change Tl+ flux,R275C/beta1,-0.0156 (inactive)
same,log fold change Tl+ flux,R275C/beta2Delta,0.0202 (inactive)
same,log fold change Tl+ flux,R275C/beta4,0.0129 (inactive)
same,log fold change Tl+ flux,R275C/Slo1WT/beta2,0.0157 (inactive)
